# Measured values reported in PubChem BioAssay (NCI).
# This is part of a sample that, as a whole, favours compounds with a hit. Of some 83,000 tested, about 20% had one in any assay.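 Step 1: grow cells in 96-well plates. Step 2: add test compound at a single concentration. Step 3: incubate 48 h. Step 4: record percent growth.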 A number with no mark means an inactive call. Active and inactive are the calls of the source. The calls were made as follows: active = growth percent below 10; inactive = the rest.
# System: EKVX NSCLC
# Test: NCI-60 one-dose screen, 48 h (100 = growth as untreated, 0 = no growth, -100 = all killed)
# Conditions: 10 µM unless noted
row,Compound,growth
1,COCCn1cc(-c2csc(-c3c[nH]c4ccccc34)n2)c2cccnc21,31.8%
2,CCN(CC)c1ccc(-c2cc(-c3cc(OC)c(OC)c(OC)c3)nc(N3CCC(O)CC3)c2C#N)cc1,18.6%
3,CN1C(=O)/C(=C/c2ccc(C(=O)Nc3ncc(Cc4cccc(C(F)(F)F)c4)s3)cc2)SC1=S,37.1%
4,Nc1ncnc2c1N=C(c1ccc(Cl)cc1)CC(c1cccc(Nc3ccnc4cc(Cl)ccc34)c1)N2 (stereo not given),59.4%
5,COCCn1cc(-c2nc(-c3cc4cccnc4n3C)cs2)c2ccccc21,19.8%
6,COC(=O)[C@]1(C)CCC[C@]2(C)[C@H]3C[C@@H]4[C@H]5[C@@H]6CC/C(=N\OCC/C(N)=N/O)[C@H]5[C@@]3(CC[C@H]21)CC4(C(C)C)O6,62.5%
7,Cc1cccc(-c2nc(C(C)C)sc2-c2ccnc(NCCCNS(=O)(=O)c3ccc(Cl)cc3)c2)c1,78.4%
8,O=C(/C=C/C12c3ccccc3C(c3ccccc31)C1C(=O)NC(=O)C12)c1ccc(Cl)cc1Cl (stereo not given),36.4%
9,CC(C)(C)CC(C)(C)Nc1c(-c2c(O)c3ccccc3oc2=O)nc2sc3ccccc3n12,26.6%
10,CN(C)CCC(CCN(C)C)(C(=O)O)c1ccccc1,107%
11,Cn1c(=O)[nH]c(=O)c2nc3c(nc21)-c1ccccc1C3=O,95%
12,C=C(c1ccc(C(=O)O)c(F)c1)c1cc2c(cc1C)C(C)(C)CCC2(C)C,75.6%
13,C=C1C(=O)O[C@H]2[C@H]1CC/C(COC(=O)C(=O)c1c[nH]c3ccc(Cl)cc13)=C\CC[C@@]1(C)O[C@@H]21,-73.6% (active)
14,N#Cc1c(-c2ccc(Br)cc2)nc2c(N=Nc3ccc(S(N)(=O)=O)cc3)c(N)nn2c1N,71.1%
15,CCN(CC)CCN1C(=O)c2c(c3c4ccccc4[nH]c3c3ccc4ccccc4c23)C1=O,18.6%
16,O=C(/C=C/c1ccccc1)N(C1CCCCC1)C1CCCCC1,85.1%
17,CC1(C)CC[C@]2(CO)CC[C@]3(C)[C@](O)([C@H](O)C[C@@H]4[C@@]5(C)CCCNC(C)(C)[C@@H]5CC[C@]43C)[C@@H]2C1,107%
18,Nc1nc(N(Cc2ccccc2)c2ccccc2)c2cn[nH]c2n1,75.3%
19,CN1CC(c2ccc(Br)cc2)C(C(=O)c2ccc(Br)cc2)C12C(=O)Nc1ccccc12 (stereo not given),70.1%
20,Nc1nc(C(=O)N/N=C/c2ccc(F)cc2)nn1-c1ccc(S(N)(=O)=O)cc1,101%

row,Compound,growth
1,COc1ccc(-c2nc(SCC(=O)Nc3nc4ccc(C)cc4s3)[nH]c(=O)c2C#N)cc1OC,97%
2,CNC(=O)NCC1OC(n2cnc3c(NC(=O)Nc4ccccc4)ncnc32)C2OC(=O)CC12 (stereo not given),102%
3,COc1ccc(NC(=O)c2ccc(Nc3ncnc4c3cnn4-c3cccc(F)c3)cc2)cc1,101%
4,CC(C)NS(=O)(=O)/N=C1\NC(=O)NC1=C(Cl)Cl,103%
5,Cc1ccc2cnc(N)c(C#Cc3cc(C(=O)Nc4ccc(CN5CCN(C)CC5)c(C(F)(F)F)c4)cnc3C)c2c1,12.6%
6,Cc1nn(-c2ccc([N+](=O)[O-])cc2)c2ncnc(N/N=C/c3ccccc3O)c12,-0.848% (active)
7,CC(C)(C)OC(=O)CN1CCc2c(sc3ncnc(N4CCN(c5ccc(F)cc5)CC4)c23)C1,95.5%
8,COC(=O)[C@@]1(C)CC[C@]2(C)CC[C@]3(C)C4=CC=C5C(=CC(=O)C(O)=C5C)[C@]4(C)[C@@H](O)C[C@@]3(C)[C@@H]2C1,51%
9,Cc1cc(Cl)nc(N2CCN(CCNc3ccnc4cc(Cl)ccc34)CC2)n1,44.8%
10,Cc1ccc(C)c2c1sc1nc(N3CCOCC3)c(C#N)c(=O)n12,80.2%
11,COc1ccc2c(c1)CC[C@@H]1[C@@H]2CC[C@]2(C)c3c(cc(C#N)c4c3sc3ccccc34)C[C@@H]12,103%
12,C=C1C(=O)O[C@H]2[C@H]1CC/C(COC(=O)NCc1ccc(Cn3c(=O)sn(-c4ccc(I)cc4)c3=O)cc1)=C\CC[C@@]1(C)O[C@@H]21,98.4%
13,O=C(O)CC(C(=O)O)/C(=C\c1ccccc1)c1ccccc1 (stereo not given),110%
14,CCN(CC)CCOc1ccc(Nc2ncc3cc(-c4c(Cl)cccc4Cl)c(=O)n(CCOC)c3n2)cc1,27.3%
15,O=C(c1ccc(Br)cc1)C(Br)C(c1ccc(Cl)cc1)C(c1ccccc1)[N+](=O)[O-] (stereo not given),79.9%
16,CN1CCOCCN(C)Cc2ccc3ccc(cc3c2)CN(C)CCOCCN(C)Cc2ccc3ccc(cc3c2)C1,106%
17,COc1ccc(CN2C(=O)OC(C)(COC(C)=O)C2=O)cc1 (stereo not given),107%
18,CN(C)c1ccc(/C=N\NC(=O)c2ccc3nc(-c4ccc(Cl)cc4)[nH]c3c2)cc1,73.2%
19,COCCn1cc(-c2csc(-c3c[nH]c4ccc(F)cc34)n2)c2cccnc21,38%
20,C/C(Cc1ccc(Cl)cc1)=C(\c1ccc(OCCN2CCCCCC2)cc1)c1ccc(OC(=O)c2ccccc2)cc1,78.8%
